This is a sample that favours compounds with a hit; in the whole collection about 1.6% have one here.
KCNQ2 inh = KCNQ2 (rat) channel inhibition; CHO-K1 KCNQ2, FluxOR thallium flux, 20 min; stronger effect = lower value; AID 2156; B-score at 10 µM; hit rate 1.1% among 310,000; O88943;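 active means fluorescence ratio B-score at most minus 3 library SDs, with starting brightness B-score within 2 library SDs, cut at about -5.5 in these data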
KCNQ2 pot = enhances the rat KCNQ2 potassium channel | B-score at 10 µM | O88943 | hit rate 0.54% among 310,000 | CHO-K1 KCNQ2, FluxOR thallium flux fluorescence; stronger effect = higher value;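 active means fluorescence ratio B-score at least 3 SD of library B-scores, with initial fluorescence B-score within 3 of them, cut at about 5.3 in these data; same plate scores as AID 2156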;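 further: B-score of peak minus minimum over baseline fluorescence ratio after K+ and Tl+ stimulus; positive B-score means potentiation of KCNQ2 with more thallium influx and brighter signal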
Active calls of the source: *; i = inactive; · = no result given.

SMILES	KCNQ2 inh	KCNQ2 pot
COc1ccc(C(=O)N/N=C2\CCc3ccccc32)cc1OC	i	0.19
NNC(=O)c1ccc(COc2ccc3ccccc3c2)o1	i	1.23
CC1(C)CC(=O)C2=C(C1)N(c1cccc(Cl)c1)C(=O)NC2(C(F)(F)F)C(F)(F)F	i	0.56
CCc1ccc(NC(=O)C(=O)NNC(=O)COc2cccc(OC)c2)cc1	i	6.02*
CC1=C(C(N)=O)C(c2ccccc2[N+](=O)[O-])n2ncnc2N1 (centres undefined)	i	0.51
CCCn1c(NCc2ccc3c(c2)OCO3)nc2ccccc21	i	·
COc1cccc([C@@H]2Oc3ccc(OC)cc3C(=O)[C@H]2OC(=O)N[C@H](C)C2CCCCC2)c1	-6.81*	-6.81
C=CCSc1nc2ccccc2c(=O)n1C1CCOC(C)(C)C1 (centres undefined)	-6.04*	-6.04
COc1ccc(C(=O)Nc2ccnn2C2CCN(C(=O)c3cc(C)on3)CC2)cc1	i	1.12
O=c1c2ccccc2nc(-c2ccc(Cl)cc2Cl)n1O	i	0.93
COc1ccc(C(=O)O/N=C2\C(=O)N(C)c3ccccc32)cc1	i	·
Cc1cc(Cl)c(S(=O)(=O)NC2CCCC2)cc1OCC(=O)NC1CCCCC1	i	0.41
C[C@@H]1CC=C[C@H]2[C@H]1C(=O)N(Cc1ccccc1)[C@H]2c1ccoc1	i	·
C=CCOc1c(Br)cc(CNc2ccc3[nH]c(=O)[nH]c3c2)cc1OCC	i	0.68
COc1cccc(-n2nnnc2S(C)(=O)=O)c1	-7.78*	-7.78
COc1ccc(NC(=S)N2CCC(C(O)(c3ccccc3)c3ccccc3)CC2)cc1	i	6.65*
COc1ccc(OC)c(/C=C/c2ccc3cccc(O)c3n2)c1	i	0.39
CN(C)CCCn1c(SCC(=O)N2c3ccccc3Sc3ccccc32)nc2ccccc2c1=O	-6.43*	-6.43
COc1cccc(/C=C/C(=O)NCC2CCCCC2)c1	i	·
COc1ccc(N(CC(=O)N2CCN(C)CC2)S(=O)(=O)c2cc(C)ccc2OC)cc1Cl	i	0.66
Cc1ccc(S(=O)(=O)N(C)CC(=O)Nc2nc3ccccc3s2)cc1	i	·
C=C(C)COc1ccc(-c2ncncc2Oc2ccc(OC)cc2)c(O)c1	-5.81*	-5.81
CCOC(=O)CCN1C(=O)c2ccccc2Sc2ncccc21	i	·
COc1cccc(N2CCN(S(=O)(=O)c3ccc(-c4cnc(C5CC5)o4)cc3)CC2)c1	i	0.13
OC(CN1CCN(c2ccccc2Cl)CC1)c1ccccc1 (centres undefined)	i	·
SMILES	KCNQ2 inh	KCNQ2 pot
COc1cccc(-c2nc(CS(=O)(=O)CC(=O)NCc3ccccc3)c(C)o2)c1	-5.86*	-5.86
Cc1ccccc1Cn1c(CN2CCc3ccccc3C2)nc2c1c(=O)n(C)c(=O)n2C	-6.13*	-6.13
Cc1ccc(-c2[nH]ncc2CN2CCN(C(=O)c3cccs3)CC2)cc1C	i	·
COc1ccccc1N(CC(=O)NC1CCCCC1)C(=O)CNC(=O)c1cccs1	i	·
COc1cccc(C(=O)NCC2(c3ccccc3)CCCC2)c1OC	-5.9*	-5.9
CC(C)c1ccc(/C=C/C(=O)NC2CCCCC2)cc1	i	0.67
Cc1ccc(-c2csc(NC(=S)NC(=O)c3cccs3)n2)cc1	i	3.81
CCOC(=O)N1CCN(C(=O)CCc2ccc(S(=O)(=O)NC(C)(C)C)cc2)CC1	i	0.33
C/C(=N\O)c1noc(C)c1C(=O)Nc1nccs1	i	0.61
Cc1cc(=O)[nH]c(SCC(=O)N2CCCc3ccccc32)n1	-6.18*	-6.18
CC(C)c1cc(C(=O)OCC(=O)NC(=O)NCc2ccco2)c(O)c(C(C)C)c1	i	·
O=C(CC1SC(=O)NC1=O)Oc1ccc(/C=N/NC(=O)c2ccccc2O)cc1 (centres undefined)	i	0.22
Cc1cc(OCc2cc(C(=O)N(C)CCOc3ccccc3)no2)cc(C)c1Cl	-5.66*	-5.66
Cc1cc(C)c2nc(N3CCC(C(=O)NCC4CCCO4)CC3)sc2c1 (centres undefined)	i	·
CSc1ccc(CN2CCC(Oc3ccc(C(=O)N4CCCC4)cc3)CC2)cc1	i	·
CCOc1nc2cnccc2n(CC(=O)Nc2cccc(C)c2C)c1=O	i	0.84
CS(=O)(=O)N(CC(=O)NCc1ccccc1)Cc1ccc(Cl)cc1	i	·
CC1CCCCC1NC(=S)NC(=O)c1sc2ccccc2c1Cl (centres undefined)	i	0.2
O=C(c1nc2ccc(Cl)cn2c1CNCC[C@@H]1C[C@@H]2C=C[C@H]1C2)N1CCCCCCC1	-5.85*	-5.85
CCc1cccc(C)c1NC(=O)COC(=O)C1CCN(S(=O)(=O)c2ccccc2)CC1	i	1.87
O=C(Oc1c(-c2ccccc2Cl)oc2ccccc2c1=O)c1ccc(Cl)cc1	-6.94*	-6.94
CCNNC(=O)C(O)(Cc1ccccc1)Cc1ccccc1	i	·
Cc1noc(C)c1CSc1ncnc2sc3c(c12)CCCCC3	i	5.53*
COc1ccc(C(=O)COC(=O)[C@H](C)Nc2ccc(C(F)(F)F)cc2[N+](=O)[O-])cc1	i	0.01
Cc1cccc2c1OCC/C2=N\NC(=O)COc1ccccc1	-7.28*	-7.28
SMILES	KCNQ2 inh	KCNQ2 pot
COc1ccccc1CNC(=O)/C(C#N)=C/c1ccc(OC)c(OC)c1OC	i	·
CCCCS(=O)CC(COC)OC(=O)c1ccccc1 (centres undefined)	i	0.03
CSc1cccc(NC(=O)N2CCN(C)CC2)c1	i	0.01
CCN(CC)c1ccc(NC(=O)C2=CCN(S(=O)(=O)c3ccc(F)cc3)CC2)c(C)c1	i	7.08*
Cc1cc2ccccc2n2c(SCC(=O)NCC3CCCO3)nnc12 (centres undefined)	i	0.1
O=C(COC(=O)c1nc(Cl)ccc1Cl)NCc1cccs1	i	·
CC12CCC(=O)N1C(C(=O)Nc1ccc(Cl)c(S(=O)(=O)N3CCCCC3)c1)CS2 (centres undefined)	-6.08*	-6.08
O=C(Nc1ccc2[nH]c(=S)sc2c1)Nc1ccccc1F	i	39.5*
CCCc1cc(NCCCO)n2c(nc3ccccc32)c1C#N	i	·
Cc1cccc(NS(=O)(=O)c2cc(C(=O)OC(C)C(=O)NCc3ccc4c(c3)OCO4)ccc2C)c1 (centres undefined)	-6.4*	-6.4
CC(C(=O)c1ccc(Br)cc1)[n+]1cccc2ccccc21 (centres undefined)	i	·
O=C(OCC#CCSc1nnc(-c2ccccc2)o1)c1cccs1	i	·
CC(C)(C)C(=O)Cn1ncc(Br)c(Br)c1=O	i	0.81
